Rows were chosen to be rich in hits. Some 22% of all compounds tested hit in one or more screens of this group.
CYP2C19 act – cytochrome P450 2C19 (human) activation. P33261. recombinant CYP2C19, luciferin-H EGE luminescence; hits give high values; 0 = fully inhibited enzyme, 1 = untreated enzyme. activation factor at 5 µM. 96,000 tested, under 10 active;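 active = activation factor of at least 2 at 5 µM in the primary screen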;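 note: 0 = wells with 2.5 mM tranylcypromine and 1 = vehicle-only wells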
Target sequence (P33261 whole entry, looked up): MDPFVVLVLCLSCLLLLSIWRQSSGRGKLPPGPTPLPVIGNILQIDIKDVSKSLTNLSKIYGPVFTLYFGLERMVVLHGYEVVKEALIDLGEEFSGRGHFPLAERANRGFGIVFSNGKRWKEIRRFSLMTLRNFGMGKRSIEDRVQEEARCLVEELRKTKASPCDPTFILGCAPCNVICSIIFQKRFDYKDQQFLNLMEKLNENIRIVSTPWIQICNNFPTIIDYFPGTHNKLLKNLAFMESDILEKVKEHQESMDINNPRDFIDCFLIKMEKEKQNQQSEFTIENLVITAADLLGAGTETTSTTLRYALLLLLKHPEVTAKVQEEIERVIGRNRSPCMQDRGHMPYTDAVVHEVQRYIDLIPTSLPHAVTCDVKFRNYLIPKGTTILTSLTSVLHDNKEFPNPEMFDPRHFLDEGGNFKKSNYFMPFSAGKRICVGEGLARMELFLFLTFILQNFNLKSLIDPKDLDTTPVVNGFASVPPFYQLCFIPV
CYP2C19 inhib – inhibitors of human CYP2C19; 96,000 tested, 21% active; CYP2C19 Supersomes, luciferin-H EGE luminescence, 30 min; inhibition, % at 5 µM; P33261;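 active = CYP2C19 inhibition above a set limit at 5 µM in the primary screen, cut at about 50% in these data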;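 note: plate controls were negative control wells for no effect and 2.5 mM tranylcypromine positive control for full effect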
Measles CPE – protection of cells from measles virus; Measles virus-infected cells, CPE protection, absorbance; protection (pct of control), % at 4 µM; 140,000 tested, 1.5% active; in the data active = protection mostly above about 24%, no sharp cut-off; inactive = mostly below about 26%
CYP2C9 inh – inhibitors of human CYP2C9 | CYP2C9 Supersomes, luciferin-H conversion, luminescence | AID 777 | 96,000 tested, 20% active | inhibition, % at 5 µM | P11712;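 active = blocking of liver enzyme CYP2C9 beyond about 50% at 5 µM, limit read from the data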
CYP2C9 activ – activators of human CYP2C9. recombinant CYP2C9, luciferin-H conversion, luminescence; hits give high values; factor 1 = untreated enzyme, 0 = blocked. activation factor at 5 µM. 96,000 tested, 1.4% active. AID 1024;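 active = activation factor of 2 or more for CYP2C9 at a 5 µM dose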;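 note: 0 = sulfaphenazole-blocked wells and 1 = vehicle-only wells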
Starred values were filed as active, the others as inactive; . = no result given.

SMILES	CYP2C19 act	CYP2C19 inhib	Measles CPE	CYP2C9 inh	CYP2C9 activ
Cc1cccc(C(=O)Oc2ccc(/C=N/NC(=O)Cc3ccc([N+](=O)[O-])cc3)cc2)c1	.	.	12	.	.
c1coc(CNc2ncnc3c2oc2ccccc23)c1	0.6	36	6	26	0.7
O=C(CSc1nnc(-c2ccco2)n1Cc1ccccc1)OC1CCCCC1	0.8	21	2	-6	1.1
O=C(CS(=O)(=O)Cc1ccccc1)NCc1ccc2c(c1)OCO2	1	1	23	-3	1
Cc1ccc(S(=O)(=O)/N=C2/NC(=O)/C(=C/c3cccnc3)S2)cc1	0.3	68*	5	98*	0
Cn1c(CN2CCN(c3cccc(Cl)c3)CC2)nc2ccccc21	.	.	10	.	.
CC(C)OC(=O)CSc1nnc(-c2ccncc2)n1N	0.1	86*	10	56*	0.4
COc1cccc(C2CC(c3ccccc3Cl)n3ncnc3N2)c1 (configuration not stated)	0	97*	6	52*	0.5
COCCN1Cc2cccc(C(=O)Nc3cc(C)cc(C)c3)c2C1=O	1	-1	8	38	0.6
C=CS(=O)(=O)c1ccc(Oc2ccc(S(=O)(=O)C=C)cc2)cc1	.	.	0	.	.
COc1ccccc1NC(=O)N1CCCC(c2nc3c(nnn3Cc3ccc(C)cc3)c(=O)[nH]2)C1 (configuration not stated)	0.3	67*	18	27	0.7
Cc1cc(Cl)ccc1OCC(=O)Nc1nc(-c2cccs2)cs1	0.8	21	11	56*	0.4
Cc1ccccc1NC(=O)/C(=C/c1ccccc1)c1ccccc1	0.7	27	3	26	0.7
OC(Cn1cncn1)c1ccc(Cl)cc1Cl (configuration not stated)	0	98*	9	56*	0.4
Nc1ccc(S(=O)(=O)Nc2ccccn2)cc1	.	.	56	.	.
O=C(CSc1nc2c([nH]c3ccccc32)c(=O)n1-c1ccc(F)cc1)NCc1ccco1	1	3	4	15	0.9
O=C(Nc1ccc2c(c1)CCC2)c1cnn2c1NC(c1ccco1)CC2C(F)(F)F (configuration not stated)	1	0	6	4	1
C=CCC(C(=O)OC)(C(=O)OC)c1ccc([N+](=O)[O-])cn1	0.7	29	7	10	0.9
COc1cccc2c(=O)n(CC(=O)N3CCN(c4ccccc4)CC3)ccc12	.	.	9	.	.
COC(=O)C(C)NS(=O)(=O)c1ccc(NC(C)=O)cc1 (configuration not stated)	0.9	14	11	14	0.9
COC(=O)c1ccccc1NC(=O)C(=O)NCC1CCCO1 (configuration not stated)	.	.	5	.	.
O=C(CCSc1nc(-c2ccco2)cc(C(F)(F)F)n1)NCc1cccs1	.	.	22	.	.
CC1=C(C(=O)NC2CCCCC2C)C2(CCC(C)CC2)OC1=O (configuration not stated)	0.1	91*	7	48	0.5
N#Cc1ccsc1NC(=O)CSc1nnc(-c2ccccc2)o1	0.7	28	1	85*	0.2
CCn1cc(C(=O)NCc2ccco2)c(=O)c2cc(S(=O)(=O)N3CC(C)CC(C)C3)ccc21 (configuration not stated)	0.9	9	.	58*	0.4
SMILES	CYP2C19 act	CYP2C19 inhib	Measles CPE	CYP2C9 inh	CYP2C9 activ
COc1ccccc1NC(=O)C1=C(C)NC(SCC(=O)c2ccc(C)cc2)=C(C#N)C1c1ccco1 (configuration not stated)	0.2	84*	8	90*	0.1
CCCNS(=O)(=O)c1ccc(OCC(=O)NCCC2=CCCCC2)cc1	0.7	34	7	39	0.6
O=C(Nc1ccc2nc3n(c(=O)c2c1)CCCC3)c1ccccc1[N+](=O)[O-]	.	.	12	.	.
CCn1c(SCC(=O)Nc2ccc3c(c2)c2ccccc2n3CC)nnc1-c1cnccn1	0.5	53*	5	-44	1.4
COc1ccc(S(=O)(=O)Nc2nc3ccccc3nc2NCc2ccc3c(c2)OCO3)cc1	.	.	9	.	.
O=C(O)CCS(=O)(=O)Cc1ccccc1Cl	1	3	2	17	0.8
C=CCn1c(SCC(=O)c2[nH]c(C)c(C(C)=O)c2C)nnc1-c1ccncc1	0.1	86*	12	24	0.8
COc1cc2c(cc1OC)C1=NC(=O)CN1C(SCc1ccccc1C)=N2	1	-4	18	-6	1.1
NC(=O)Cc1cn(-c2ncc(C(F)(F)F)cc2Cl)c2ccccc12	0.5	48	24	49	0.5
Nn1c(CSc2nc3ccccc3o2)nnc1CSc1nc2ccccc2o1	0.3	72*	26	66*	0.3
O=S(=O)(Nc1nc2ccccc2nc1N1CCc2ccccc2C1)c1ccc(Cl)cc1	.	.	10	.	.
CCOC(=O)C(C(=O)c1ccccc1)C1CC(C)NC(=S)N1 (configuration not stated)	.	.	-2	.	.
O=S(=O)(c1cccc(-c2nc3ccccc3s2)c1)N1CCOCC1	0.9	12	14	0	1
CCCCNS(=O)(=O)c1ccc2nc(SCC(=O)c3ccccc3OC)[nH]c2c1	0.1	94*	18	94*	0.1
CCN(CC(=O)N1CCN(c2ccccc2)CC1)S(=O)(=O)c1ccc(C)cc1	.	.	63*	.	.
Cc1ccc(C(=O)NCCSc2ccc(Cl)cc2)cc1[N+](=O)[O-]	.	.	5	.	.
O=C(C1CCCN(S(=O)(=O)Cc2ccccc2)C1)N1CCC(Cc2ccccc2)CC1 (configuration not stated)	0	97*	4	85*	0.1
Cc1ccc(SC(=O)COc2ccccc2C)cc1	0.9	9	4	12	0.9
Cc1c(C#N)c(N)c(C(=O)c2ccccc2)n1Cc1ccccc1	0	99*	3	76*	0.2
Cc1cc(NCCCn2ccnc2)n2nc(-c3ccc(F)cc3)cc2n1	0	97*	4	98*	0
COc1ccc(N2CCC(CNC(=O)Nc3ccccc3)C2)cc1 (configuration not stated)	0.4	60*	19	38	0.6
COc1ccc2[nH]c(C)c(CCNC(=S)Nc3cccc(C)c3C)c2c1	.	.	13	.	.
Cc1cccc(C)c1Nc1nnc(SCC(=O)NCc2ccco2)s1	0.3	70*	5	20	0.8
CCCNC(=O)C1=C(C)C(=O)OC12CCC(C)CC2 (configuration not stated)	0.5	52*	7	15	0.9
CCCC(=O)N1CCN(c2ccc([N+](=O)[O-])c(NC(C)c3ccccc3)c2)CC1 (configuration not stated)	0.4	63*	4	70*	0.3
SMILES	CYP2C19 act	CYP2C19 inhib	Measles CPE	CYP2C9 inh	CYP2C9 activ
COc1ccccc1N(C(=O)c1snc(C(N)=O)c1N)C(C(=O)NC1CCCC1)c1ccco1 (configuration not stated)	0.4	62*	13	40	0.6
Brc1ccc(OCc2nc(-c3ccccn3)n[nH]2)cc1	0.3	71*	6	62*	0.4
CC1=CC(C)(C)N2C(=O)C3(SCC(=O)N3c3ccc(O)cc3)c3cc(C)cc1c32 (configuration not stated)	0.1	87*	5	97*	0
CCOC(=O)C1CCN(Cc2nc(-c3ccc(OC)c(OC)c3)no2)CC1	1.2	-16	30	-10	1.1
COc1ccc(N(CC(=O)Nc2ccc(C)cn2)S(=O)(=O)c2c(C)nn(C)c2C)cc1	0.1	86*	10	84*	0.2
COC(=O)Cn1ncc2c(C)n(Cc3ccccc3)c(C)c2c1=O	0.2	84*	13	40	0.6
CN1CCc2c(C#N)c(N3CCCCC3)nc(NCc3ccccc3)c2C1	0.7	33	2	74*	0.3
Cc1ccc(S(=O)(=O)N2CCN(C(=O)CN3CCOCC3)C2C(C)C)cc1 (configuration not stated)	1.1	-10	10	-20	1.2

Screening data deposited in PubChem by several laboratories.
